Screening results from PubChem BioAssay.
Sampled rows, rich in hits. Any-hit rate of the full collection: about 1.7%.
KCNH2 WT inh: qHTS for Inhibitors of KCHN2 3.1: Wildtype qHTS; Voltage-gated inwardly rectifying potassium channel KCNH2 (Homo sapiens), Q12809; U2OS, BacMam KCNH2, thallium flux FluxOr; stronger effect = lower value; activity change, % at 1.84 µM; 340,000 compounds, 0.37% hits; AID 720551, 2013;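 active = maximum activity change below -70%; inconclusive = maximum activity change between -70% and -50%; inactive = maximum activity change above -50%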
Target sequence (Q12809 whole entry, looked up): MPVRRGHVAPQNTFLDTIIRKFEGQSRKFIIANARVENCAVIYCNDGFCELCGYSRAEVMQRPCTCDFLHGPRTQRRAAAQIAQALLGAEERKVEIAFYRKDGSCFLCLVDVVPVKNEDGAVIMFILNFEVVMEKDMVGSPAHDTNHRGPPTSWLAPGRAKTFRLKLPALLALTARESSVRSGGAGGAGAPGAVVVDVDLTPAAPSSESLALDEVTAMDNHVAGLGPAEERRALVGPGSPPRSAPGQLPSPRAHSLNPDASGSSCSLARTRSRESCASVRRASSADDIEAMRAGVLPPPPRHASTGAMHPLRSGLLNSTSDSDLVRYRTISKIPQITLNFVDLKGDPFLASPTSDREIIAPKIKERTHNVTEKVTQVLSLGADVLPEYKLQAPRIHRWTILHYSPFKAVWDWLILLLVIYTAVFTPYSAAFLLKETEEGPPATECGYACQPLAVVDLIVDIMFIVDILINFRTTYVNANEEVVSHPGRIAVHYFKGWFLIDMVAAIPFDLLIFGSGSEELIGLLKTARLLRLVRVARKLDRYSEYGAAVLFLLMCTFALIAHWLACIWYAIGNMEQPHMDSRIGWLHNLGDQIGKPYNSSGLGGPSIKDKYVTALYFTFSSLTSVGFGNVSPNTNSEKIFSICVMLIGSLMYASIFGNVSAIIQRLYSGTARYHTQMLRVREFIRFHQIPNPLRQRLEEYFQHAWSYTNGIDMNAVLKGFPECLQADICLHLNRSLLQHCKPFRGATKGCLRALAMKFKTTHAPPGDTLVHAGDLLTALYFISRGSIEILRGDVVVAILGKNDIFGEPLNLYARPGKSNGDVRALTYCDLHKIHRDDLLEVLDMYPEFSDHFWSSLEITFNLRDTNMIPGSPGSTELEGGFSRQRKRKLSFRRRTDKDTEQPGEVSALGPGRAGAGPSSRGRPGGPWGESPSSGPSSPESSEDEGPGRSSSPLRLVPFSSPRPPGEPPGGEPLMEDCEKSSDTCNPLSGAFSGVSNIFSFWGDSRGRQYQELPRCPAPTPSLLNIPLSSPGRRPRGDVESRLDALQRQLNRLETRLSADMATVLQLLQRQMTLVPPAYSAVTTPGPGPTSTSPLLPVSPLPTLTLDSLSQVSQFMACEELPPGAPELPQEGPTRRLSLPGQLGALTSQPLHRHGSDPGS
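U2OS cells were transduced with wild-type KCNH2 virus (2.03 x 10^8 / mL) for 4 h at room temperature, then cultured overnight at 37 C. Thallium flux was read with FluxOr dye. Rate constants were normalized to DMSO controls.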
KCNH2 3.1 block: qHTS for Inhibitors of KCHN2 3.1: Mutant qHTS; 340,000 compounds, 0.95% hits; activity change, % (tested at about 1.8 µM); U2OS KCNH2 3.1, thallium flux FluxOr; stronger effect = lower value; Potassium voltage-gated channel subfamily H member 2, brain isoform KCNH2 3.1 (human);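 active = maximum activity change below -70%; inconclusive = maximum activity change from -70% to -50%; inactive = maximum activity change above -50%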;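 also: thallium influx rate constant from kinetic fluorescence after stimulation buffer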
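FluxOr-based Tl+ influx in U2OS cells transduced with KCNH2 3.1 virus; rate constants normalized to DMSO controls.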
TRHR enhancer-1: qHTS for Small Molecule Agonists and Allosteric Enhancers of Human TRH Receptor: Primary Screen for Enhancers | Thyrotropin-releasing hormone receptor (Homo sapiens), P34981 | TRHR cells, fluo-8 calcium fluorescence, EC20 TRH enhancement | 360,000 compounds, 0.66% hits | enhancement, % at 2 µM; in the data active = enhancement above about 30%
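Enhancer read-out: after compound pinning and an initial kinetic agonist-mode read, an EC20 of TRH (10 nM final) was injected and fluo-8 calcium signal (Ex 480/Em 530) followed at 1 s/cycle for 100 cycles in TRHR-expressing cells.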
TRPML1 inh: qHTS for Inhibitors of the Human Mucolipin Transient Receptor Potential 1 (TRPML1); Mucolipin-1 (Homo sapiens), Q9GZU1; TRPML1-inducible cells, Ca2+ dye fluorescence, FDSS; stronger effect = lower value; inhibition of EC80 agonist-evoked calcium signal; activity change, negative = inhibition, % (no concentration beside the values); 390,000 compounds, 0.02% hits; in the data active = activity change below about -50%; inconclusive = between about -30% and that limit;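 also: stimulus is agonist 54-4 at its EC80 concentration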
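Calcium fluorescence in TRPML1-DL cells induced overnight with Tet: a 110 s read after compound pin addition, then a 110 s antagonist read after challenge with 54-4 at 4 uM final (EC80).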
TRHR agonist-1: qHTS for Small Molecule Agonists and Allosteric Enhancers of Human TRH Receptor: Primary Screen for Agonists | Thyrotropin-releasing hormone receptor (Homo sapiens), P34981 | TRHR cells, calcium flux fluo-8, FDSS agonist mode | 360,000 compounds, 0.18% hits | activation, % at 2 µM; in the data active = activation above about 30%
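TRHR-expressing cells loaded with fluo-8 calcium dye; 23 nL library compound pin-transferred, kinetic FDSS fluorescence (Ex 480/Em 530) recorded about 180 s for agonist-induced calcium release, before a 10 nM TRH EC20 addition for potentiator mode.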
TRPML1 ag: qHTS for Agonists of the Human Mucolipin Transient Receptor Potential 1 (TRPML1); AID 624414, 2012; activation, % (test concentration not listed); TRPML1-expressing cells, Ca2+ dye fluorescence, FDSS; 410,000 compounds, 0.12% hits; in the data active = activation above about 50%; inconclusive = mostly about 30% to 49%
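TRPML1-DL cells, Tet-induced overnight (~16 h, 37 degrees C), loaded 45-90 min at room temperature with Ca8 no-wash calcium dye plus quencher. FDSS fluorescence: 10 s baseline, compound pin-transfer, 110 s agonist read, then EC80 54-4 (4uM final) and 110 s antagonist read.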
TRHR enhancer-2: qHTS for Small Molecule Agonists and Allosteric Enhancers of Human TRH Receptor: Confirmation Screen for Enhancers | shares compounds with TRHR enhancer-1 | TRH receptor cell assay, enhancer confirmation qHTS | activity change, negative = inhibition, % at 46.1 µM | 970 tested, under 10 active | AID 493076, 2011;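 also: compound effect scored on response to added TRH at EC20 of 10 nM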
TRHR agonist-2: qHTS for Small Molecule Agonists and Allosteric Enhancers of Human TRH Receptor: Confirmation Screen for Agonists. AID 493078, 2011. TRHR-expressing cells, agonist activation read-out. 970 compounds, 8% hits. shares compounds with TRHR enhancer-1. Potency, µM (series often up to 46.1 µM), hits mostly activators; also: nearly all actives have a fitted effect of over 75% in size
Of the large screens only hits and unclear results are named; the others gave an inactive call (follow-up assays come after a bar, where shown); ! = not confirmed by another sample. Unless noted, calls follow the shape of the dose curve; as a rule, active = well fitted curve in the direction sought with a large enough effect; inconclusive = small, poorly fitted or top-dose-only effect, or another doubt; inactive = no such curve, though single readings can be large; an effect the other way counts as inactive or inconclusive.

CCOC(=O)c1ccc(N2N=C(C)/C(=C/C=C/c3ccco3)C2=O)cc1	none
O=C(NCCc1ccc(Cl)cc1)C12CC3CC(CC(O)(C3)C1)C2	TRHR enhancer-1 45 | TRHR enhancer-2 inactive | TRHR agonist-2 inactive
O=C(CSc1nc2ccccc2s1)N1c2ccccc2Sc2ccc(C(F)(F)F)cc21	TRHR enhancer-1 58 | TRHR enhancer-2 inactive | TRHR agonist-2 inactive
CCN1C(=O)c2ccccc2S(=O)(=O)c2ccc(C(=O)NC(C)C)cc21	TRHR enhancer-1 53 | TRHR enhancer-2 inactive | TRHR agonist-2 inactive
CC1CCCC(NC(=O)c2cccc(S(=O)(=O)N3CCOCC3)c2)C1C (centres undefined)	none (no result: TRHR enhancer-1, TRHR agonist-1)
CC(C)(C)c1ccc(C(=O)NCCCNC(=O)c2ccccn2)cc1	none
CS(=O)(=O)Nc1ccc(C(=O)Nc2ccc3c(c2)OCO3)cc1	TRHR enhancer-1 46 | TRHR enhancer-2 inactive | TRHR agonist-2 inactive
Cc1cc(NC(=O)C2C3C(=O)N(c4cccnc4)C(C(=O)NC(C)(C)C)C34C=CC2(C)O4)no1 (centres undefined)	TRHR enhancer-1 42 | TRHR enhancer-2 inactive | TRHR agonist-2 inactive
COc1cc(C2C(C#N)=C(N)Oc3cc(N(C)C)ccc32)cc2c1OCO2 (centres undefined)	TRHR agonist-1 45 | TRHR enhancer-2 inactive | TRHR agonist-2 inconclusive
O=c1[nH]c(N2CCN(Cc3ccccc3)CC2)nc2c1CCC2	TRHR enhancer-1 41 | TRHR enhancer-2 inactive | TRHR agonist-2 inactive
CCOC(=O)c1c(-c2ccc(C)cc2)csc1NC(=O)c1cc(=O)c2ccc(C)cc2o1	none (no result: KCNH2 WT inh, KCNH2 3.1 block)
COc1ccc(-c2nc(SCC(=O)Nc3c(C)cc(C)cc3C)n[nH]2)cc1	none (no result: KCNH2 WT inh, KCNH2 3.1 block)
O=C(c1ccc(CSc2nc3ccncc3n2Cc2ccccc2F)cc1)N1CCCCC1	TRHR enhancer-1 58 (no result: KCNH2 WT inh, KCNH2 3.1 block) | TRHR enhancer-2 inactive | TRHR agonist-2 inactive
Cn1cccc1/C=C1\CCC/C(=C\c2cccn2C)C1=O	TRHR agonist-1 53, TRPML1 ag inconclusive | TRHR enhancer-2 inactive | TRHR agonist-2 18µM
CCc1ccc(NC(=S)N2CCN(C)CC2)cc1	TRHR enhancer-1 58 | TRHR enhancer-2 inactive | TRHR agonist-2 inactive
CN(C(=O)c1ccc(NC(=O)Cc2cccc(NC(=O)C3CCN(C(=O)C4CCCC4)CC3)c2)cc1)C1CCCC1	none (no result: KCNH2 WT inh, KCNH2 3.1 block)
CCN1C(=S)SC(=O)C1=C1C=C(C)OC(C)=C1	none
Cc1c(Cl)c([N+](=O)[O-])nn1CCCC(=O)Nc1cccc(Cl)c1Cl	none
O=C(O)c1ccc(S(=O)(=O)N2CCSCC2)cc1	TRHR enhancer-1 51 | TRHR enhancer-2 inactive | TRHR agonist-2 inactive
COc1ccc(/C=C2/C(=O)C(C)(C(C)C)CCC2C)cc1 (centres undefined)	none
CCc1ccccc1N(CC(=O)N/N=C/c1ccc(OC(=O)OC)c(OC)c1)S(C)(=O)=O	TRHR agonist-1 43 | TRHR enhancer-2 inactive | TRHR agonist-2 inactive
CCc1nnc(NC(=O)C2CCN(c3ncnc4sc(C)c(C)c34)CC2)s1	TRHR enhancer-1 42 | TRHR enhancer-2 inactive | TRHR agonist-2 inactive
Cc1cccc(Oc2nc3c(C)cccn3c(=O)c2/C=C(\C#N)c2nc3ccccc3s2)c1	none (no result: KCNH2 WT inh, KCNH2 3.1 block)
CS(=O)(=O)c1cccc(-c2csc(N3CCC(C(N)=O)CC3)n2)c1	TRHR enhancer-1 48! (no result: KCNH2 WT inh, KCNH2 3.1 block, TRPML1 inh, TRPML1 ag) | TRHR enhancer-2 inactive | TRHR agonist-2 inactive
Cc1ccc(NC(=O)CN(C)Cc2nc3ccccc3c(=O)[nH]2)c(Br)c1	none
COc1ccc(/C=C(\NC(=O)c2ccc(C)cc2)C(=O)NCCCn2ccnc2)cc1OC	none
CCN(CC(=O)Nc1c(F)cccc1F)C(=O)c1cccc(S(=O)(=O)N2CCCCCC2)c1	TRHR enhancer-1 42 | TRHR enhancer-2 inactive | TRHR agonist-2 inactive
Cc1c(Cc2ccccc2)c(=O)oc2c(O)c(O)ccc12	TRHR enhancer-1 41 | TRHR enhancer-2 inactive | TRHR agonist-2 inactive
Clc1ccc(Nc2nc3cccnc3s2)cc1	none
CCOc1ccc(CN(C(=O)/C=C/c2ccco2)C2CCS(=O)(=O)C2)cc1 (centres undefined)	TRHR agonist-1 41 | TRHR enhancer-2 inactive | TRHR agonist-2 inactive
CCOC(=O)c1[nH]c(C)c(C(=O)OCC)c1C	none
Cc1c(O)ccc2cc(S(=O)(=O)c3ccccc3)c(=O)oc12	TRHR agonist-1 37, TRPML1 ag inconclusive | TRHR enhancer-2 inactive | TRHR agonist-2 23µM
Cc1ccccc1N(C(=O)c1snc(C(N)=O)c1N)C(C(=O)NCC1CCCO1)c1ccc(N(C)C)cc1 (centres undefined)	none
Cc1cccc(NS(=O)(=O)c2ccc(C)c(C(=O)NCC(c3cccs3)N(C)C)c2)c1 (centres undefined)	TRHR enhancer-1 42 | TRHR enhancer-2 inactive | TRHR agonist-2 inactive
Cc1ccc(C(=O)N/C(=C\c2ccco2)C(=O)NCCCn2ccnc2)cc1	KCNH2 3.1 block inconclusive
COc1ccc(C2=NN(C(=O)CCC(=O)O)C(c3ccccc3)C2)cc1 (centres undefined)	none
CC(C)CC(OC(=O)c1ccc(Cl)nc1)C(=O)NC1CCCC1 (centres undefined)	none
O=C(Nc1ccc(N2CCN(c3ccc(F)cc3)CC2)c(C(=O)O)c1)c1ccccc1F	none (no result: KCNH2 WT inh, KCNH2 3.1 block)
CN(CC(=O)NCC1CCCO1)S(=O)(=O)c1ccc2ccccc2c1 (centres undefined)	none (no result: TRHR enhancer-1, TRHR agonist-1)
O=C(COC(=O)c1c2c(nc3ccccc13)/C(=C/c1cccc([N+](=O)[O-])c1)CCC2)NC1CCS(=O)(=O)C1 (centres undefined)	TRHR enhancer-1 42 | TRHR enhancer-2 inactive | TRHR agonist-2 inactive
Cc1ccc(S(=O)(=O)N2CCN(C(=O)COC(=O)c3cccnc3Cl)CC2)c(C)c1	none
COc1cccc(/C=N/NC(=O)c2c(C)nc3ccc(Br)cn23)c1O	TRHR agonist-1 35 | TRHR enhancer-2 inactive | TRHR agonist-2 inconclusive
